Shown are actives, neighbours in structure and some others; about 21% of the full set was active somewhere.
Shiga inhibitor – Shiga toxin inhibition | Vero cells, Shiga toxin protein synthesis inhibition reporter | inhibition, % at 38.7 µM | actives 9.2% (n = 290,000); in the data active means inhibition mostly above about 28%, no sharp cut-off; inactive means mostly below about 43%; further: 0% is about no effect
CHX counter – counter-screen hit for Shiga toxin inhibitors, cycloheximide; cell reporter, cycloheximide protein synthesis inhibition counterscreen; max response, %; AID 2314; actives 12% (n = 300,000); in the data active means max response mostly above about 13%, no sharp cut-off; inactive means mostly below about 14%; further: read at 38.3 µM for the half of the compounds with a filed dose; 0% is about no effect
Pf growth 96h – P. falciparum growth inhibition at 96 hour, primary screen for plastid delayed-death inhibitors; P. falciparum luciferase reporter growth, 96 h; Potency, µM (series often up to 28.7 µM), for the others: at the highest dose activity change, negative = inhibition, actives largely listed as inhibitors; actives 6.9% (n = 320,000); further: potency means the concentration at half of the fitted maximal effect; on the % scale 0 is the no-effect control and ±100 the full control effect
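Two-generation exposure (96 h) targets delayed-death phenotype. Reporter parasites carrying integrated firefly luciferase, in red cells at 2% hematocrit and 0.05% parasitemia final, kept at 37 C, 5% CO2; luminescence loss indicates inhibition.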
NS1 function inh – influenza NS1 inhibition | Potency, µM (series often up to 46.1 µM), for inactives: at the highest dose activity, positive = more growth | actives 0.4% (n = 270,000); calls by dose curve; further: potency means the concentration at half of the fitted maximal effect; actives are rising curves; nearly all actives have a fitted effect of over 50% in size
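Recovery from NS1-induced slow growth read by OD600 in budding yeast switched to galactose assay medium (pH 6.0, -URA) at 1:100 dilution. Compound 23 nl per well; the matching strain lacking NS1 serves as control.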
Pf growth 48h – P. falciparum growth inhibition at 48 hours (one generation). P. falciparum luciferase growth in erythrocytes, 48 h. actives 5.9% (n = 310,000). Potency, µM (titrated, usually from 28.7 µM), inactives show at the highest dose activity change, negative = inhibition, actives largely listed as inhibitors; further: potency means the concentration at half of the fitted maximal effect; on the % scale 0 is the no-effect control and ±100 the full control effect
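Luciferase-expressing parasites in RBCs, 2% Hct / 0.1% parasitemia final; RPMI 1640 + 0.5% Albumax; 37 C, 5% CO2, one generation; luminescence read-out, lower signal = inhibition.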
The depositor's hits bear a star; i = inactive; ? = inconclusive; nt = not tested or not shown. Unless noted, the call rests on the fitted dose curve; in most records, active means well fitted inhibition curve with a large enough effect; inconclusive means small, poorly fitted or top-dose-only effect, or another doubt; inactive means no such curve, though single readings can be large or run the other way.

SMILES	Shiga inhibitor	CHX counter	Pf growth 96h	NS1 function inh	Pf growth 48h
Cc1ccc(NC(=O)CSc2nnnn2C2CC2)cc1S(=O)(=O)N1CCOCC1	nt	nt	-12%	nt	?
C/C(=N\Nc1ccc(S(=O)(=O)Nc2ccccc2)cc1[N+](=O)[O-])c1ccc(N2CCOCC2)cc1	-7	-2	?	1%	?
Cc1cc(C)c2c(c1)[C@@H]1C=CC[C@@H]1[C@H](c1ccc(S(=O)(=O)N3CCOCC3)cc1)N2	-6	-5	8%	?	10µM*
N#C/C(=C\c1ccncc1)c1nc2c(s1)CCCC2	42*	21*	7%	nt	4%
COCCCNC(=S)Nc1ccc(N2CCCCC2)cc1	84*	13	40%	nt	7%
CCNC(C)Cc1cccc(C(F)(F)F)c1 (centres undefined)	29	23	13µM*	nt	-5%
Cc1onc(-c2ccccc2Cl)c1C(=O)Nc1ccc(Cl)cn1	12	11*	1%	-6%	-7%
CC(=O)Nc1ccc2nc(C)n(Cc3ccc(Cl)cc3)c(=O)c2c1	53*	28*	-3%	-13%	5%
CC(C)CN1CCN(CCCc2ccccc2)C(CCO)C1 (centres undefined)	-7	-3	9.3µM*	16%	?
CC1(C)CC(=O)c2c(noc2-c2ccccc2)C1	58*	31*	?	2%	?
CCOC(=O)C1=C(C)c2ccccc2N(C(=O)OC)C1(C)C(=O)OCC (centres undefined)	i	7	nt	nt	nt
Cn1c(=O)n(C)c2cc(N3CCCCC3)c(NC(=O)c3cccc(Cl)c3)cc21	-4	-2	?	-1%	10µM*
Cc1ccc2c(c1)nnn2C1CCN(C(=O)C23CC4CC(CC(C4)C2)C3)CC1	-1	-3	13µM*	5%	?
COc1ccccc1CNc1ncnc2c1nnn2Cc1ccccc1	-7	-5	23%	-14%	?
O=C(NC(=S)N1CCN(c2ccc(F)cc2)CC1)c1cccs1	-2	3	-3%	-6%	?
Oc1cc(Nc2cccnc2)cc2cccnc12	nt	nt	4.1µM*	nt	10µM*
O=C(NCCc1cn2ccccc2n1)c1ccccc1F	14	-2	11%	6%	45%
CC(C)CCn1c(=O)c2ccccc2n2c(CCl)nnc12	2	7	?	0%	?
C=C(C)C(=O)Nc1cccc(C2=NOC3(C2)C[C@@H](C(N)=O)N(C(=O)[C@H]2CCC(=O)N2)C3)c1 (some centres undefined)	-6	-1	74%	4%	52%
COc1ccc(NC(=O)c2cc(C(C)C)on2)cc1OC	45*	44*	35%	-39%	58%
NC(=O)C1=C[C@@H](c2ccc(Br)cc2)C[C@@H](OCc2ccc(CO)cc2)O1	-4	1	51%	-6%	31%
CC(=O)Nc1cc2c(s1)c1cnn(Cc3ccccc3F)c(=O)c1n2C	nt	nt	2%	nt	7%
CCN(CC)C(=O)COc1ccc2c(c1)C(=O)CC(C)(C)O2	39	14	9.3µM*	nt	-13%
COc1cccc(-c2nc(N3CCCC3)c3ccccc3n2)c1O	-3	1	18%	-4%	0%
COc1ccc(C(=O)Nc2ncc(C)s2)cc1S(=O)(=O)N1CCOCC1	nt	nt	-22%	nt	-17%
SMILES	Shiga inhibitor	CHX counter	Pf growth 96h	NS1 function inh	Pf growth 48h
Cc1ccc(C(=O)Cn2c(=N)n(CCN3CCOCC3)c3ccccc32)cc1	nt	nt	?	nt	9.3µM*
CCOC(=O)c1cc(NC(=O)Nc2ccccc2OC)c(C)nc1C	-4	1	nt	-11%	-3%
CCOC(=O)Cc1csc(N/N=C/c2ccc(Cl)cc2)n1	53*	31*	103%	3%	101%
N#CC(C(=O)O)=C1CCCC1	-1	2	?	4%	10%
Cc1ccc(Cl)c(OCC(=O)Nc2ccccc2N2CCCCC2)c1	nt	nt	?	nt	15µM*
COc1ccc(NC(=O)C(c2ccc(Cl)cc2)C(C)C)cn1 (centres undefined)	-8	7	?	-53%	1.5µM*
COC(=O)c1ccccc1NC(=O)c1cc2ccccc2o1	40	17	-14%	-8%	0%
c1ccc(-c2cc(N3CCOCC3)nc3ccccc23)cc1	-26	-1	-9%	-52%	3%
